{
  "source": "PubChem BioAssay (EPA / NIEHS)",
  "note": "The source made the active and inactive calls. How the source made its calls: active means hit-call score of the fitted dose curve at least 0.9, where 1 is the maximum; inactive means score below 0.9.",
  "data": [
    {"read-out": "Glutathione S-transferase M3 (GSTM3), GSTM3 (gene 2947)", "test": "LTEA_HepaRG_GSTM3: Life Technologies and Expression Analysis (LTEA) Assay for Glutathione S-transferase M3 (GSTM3) using HepaRG (AID 2283501)", "conditions": "mRNA level, 48 h; actives raise or lower the signal", "experimental": "LTEA_HepaRG is a cell based, multiplexed-readout assay that uses HepaRG, a human liver cell line, with measurements taken at 48 hours after chemical dosing on a 96-well plate.LTEA_HepaRG_GSTM3 is one of 102 assay component(s) measured in the LTEA HepaRG cell culture assay. It is a marker of Oxidative Stress.Data from the assay component LTEA_HepaRG_GSTM3 was analyzed into 1 endpoint. This assay endpoint, LTEA_HepaRG_GSTM3, was analyzed with bidirectional fitting relative to DMSO as the negative control and baseline of activity. Using a type of inducible reporter, measures of mRNA induction for gain or loss-of-signal activity can be used to understand regulation of transcription factor activity. To generalize the intended target to other relatable targets, this assay endpoint is annotated to the transferase intended target family, where the subfamily is alkyl and aryl transferase.\nA total of 1060 chemcials from the ToxCast library were tested in eight-point concentration-response experiments. Cell culture and cytotoxicity assays were conducted at Thermo Fisher Scientific's Custom Services facility (Madison, WI). A single lot of human HepaRG cells (Thermo Fisher Scientific, Frederick, MD) was used for the cell culture experiments. 96-well format collagen type I coated plates of human HepaRG cells were prepared using established methods. Briefly, cryopreserved HepaRG cells were thawed, plated at a density of approximately 100,000 cells/well in HepaRG Thaw, Plate, and General Purpose media (HPRG770, Thermo Fisher Scientific), and incubated for 48 hours. 0.5% DMSO was selected as vehicle control to balance the requisite need of DMSO in HepaRG cultures to maintain differentiation (for example, baseline metabolism, proportions of hepatocytes vs. cholangiocytes), while enabling further hepatic receptor pathway activation (for example, PXR and CAR) in response to chemical exposure. 48 hours after plating, the culture medium was replaced with HepaRG Serum-Free Incudtion Media. Cells were exposed to each test chemical in duplicate and maintained in CO2 incubators for another 48 hours. Chemical plates were thawed to room temperature and 200x concentrations of treatment groups were prepared. 8-point conentration-reponse curves were made with the highest exposure at 100 uM, followed by half-log dilutions, all in 0.5% DMSO. Each test plate contained variouse controls, induction positive controls (1mM phenobarbital), cytotoxicity positive controls ([…] aflatoxin B1), vehicle controls (0.5% DMSO), and total lysis controls (0.5% DMSO). Cell morphology images were taken using an Essen IncuCyte FLR automated microscope, with six 96-well plates imaged in about 24 minutes. Images were captured and exported and JPEG files. Spent culture media was transfered to black-well plates for the LDH assay, and remaining media was sorted at -80 C for later use. Cells were treated with RLT buffer and frozen until shipped for gene expression analysis. Total RNA was isolated from the cell suspension in 75 uL of Buffer RLT (Qiagen, Germantown, MD 20874) by Quintiles/Expression Analysis (Durham, NC) using a custom isolation procedure. Total RNA from each plate well was transferred to a preamplification plate. Fluidigm's 96.96 Dynamic ArrayTM (Fluidigm, Amsterdam, the Netherlands) technology was used for gene expression analyses by quantitative reverse transcription polymerase chain reaction (qRT-PCR, performed by Quintiles/Expression Analysis, Durham, NC)89. Standard TaqManTM Assays (Applied Biosystems/ThermoFisher Scientific, Foster City, CA) were used to assess the expression of 93 genes selected based on their selectivity and sensitivity to important hepatic receptors known to be modulated by environmental chemicals; importance in human hepatocyte functionality; and hepatotoxicity. […]", "values": [
      {"smiles": "CCC[CH2][Sn]([Cl])([CH2]CCC)[CH2]CCC", "outcome": "inactive"},
      {"smiles": "OCCCl", "outcome": "inactive"},
      {"smiles": "Nc1ccc([N+](=O)[O-])cc1", "outcome": "inactive"},
      {"smiles": "Cn1cc(-c2ccccc2)c(=O)c(-c2cccc(C(F)(F)F)c2)c1", "outcome": "inactive"},
      {"smiles": "CCCCCCCCOC(=O)c1ccc(C(=O)OCCCCCCCC)c(C(=O)OCCCCCCCC)c1", "outcome": "inactive"},
      {"smiles": "Cc1ccc(N)c(N)c1", "outcome": "inactive"},
      {"smiles": "N#CC(Br)(Br)C(N)=O", "outcome": "inactive"},
      {"smiles": "CCOC(=O)[C@]1(c2ccccc2)Oc2ccccc2[C@@H]1N", "outcome": "inactive"},
      {"smiles": "COP(=S)(OC)SCN1C(=O)c2ccccc2C1=O", "outcome": "inactive"},
      {"smiles": "Cc1ccc(N=C=O)cc1N=C=O", "outcome": "inactive"},
      {"smiles": "Oc1ccc2ccc3cccc4ccc1c2c34", "outcome": "inactive"},
      {"smiles": "Clc1ccc(C(c2ccc(Cl)cc2)C(Cl)Cl)cc1", "outcome": "inactive"},
      {"smiles": "Nc1ccc(Cc2ccc(N)cc2)cc1", "outcome": "inactive"},
      {"smiles": "c1ccc(NNc2ccccc2)cc1", "outcome": "inactive"},
      {"smiles": "c1ccc2c(c1)-c1cccc3cccc-2c13", "outcome": "inactive"},
      {"smiles": "O=[N+]([O-])C(Br)(CO)CO", "outcome": "inactive"},
      {"smiles": "Nc1ccc(Oc2ccc(N)cc2)cc1", "outcome": "inactive"},
      {"smiles": "CCN(CC)N=O", "outcome": "inactive"},
      {"smiles": "Cc1ccc(N)cc1", "outcome": "inactive"},
      {"smiles": "O=C(Oc1ccc(Br)cc1)N1CCN2CCC1CC2", "outcome": "inactive"},
      {"smiles": "Oc1ccccc1Cl", "outcome": "inactive"},
      {"smiles": "Cc1cc(N=Nc2ccccc2C)ccc1N", "AC50": "1.48 µM (active)"},
      {"smiles": "CN(C)c1ccccc1", "outcome": "inactive"},
      {"smiles": "[As]#[In]", "outcome": "inactive"},
      {"smiles": "[O-][Cl+]O", "outcome": "inactive"},
      {"smiles": "O=C(Nc1ccccc1)c1ccccc1I", "outcome": "inactive"},
      {"smiles": "CO[C@@H]1[C@H](OC(=O)NC(=O)CCl)CC[C@]2(CO2)[C@H]1[C@@]1(C)O[C@@H]1CC=C(C)C", "outcome": "inactive"},
      {"smiles": "CNC(=O)Oc1cccc2c1OC(C)(C)C2", "outcome": "inactive"},
      {"smiles": "c1ccc(N=Nc2ccccc2)cc1", "outcome": "inactive"},
      {"smiles": "c1ccc2c(c1)oc1ccccc12", "outcome": "inactive"},
      {"smiles": "Clc1ccc(Cl)c(Cl)c1", "outcome": "inactive"},
      {"smiles": "CC(C)N(Cc1ccccc1)C(=O)C(C)(C)C", "outcome": "inactive"},
      {"smiles": "C1=Cc2cccc3cccc1c23", "outcome": "inactive"},
      {"smiles": "COc1cc(C=O)cc2c1[C@H](COC(N)=O)[C@]1(OC(C)=O)ON2C[C@H]2[C@@H]1N2C(C)=O", "outcome": "inactive"},
      {"smiles": "CC(C)(OOC(C)(C)c1ccccc1)c1ccccc1", "outcome": "inactive"},
      {"smiles": "CC(C)COC(=O)c1ccccc1C(=O)OCC(C)C", "outcome": "inactive"},
      {"smiles": "CCCCC(CC)COC(=O)c1ccc(C(=O)OCC(CC)CCCC)c(C(=O)OCC(CC)CCCC)c1", "note": "(stereo not given)", "outcome": "inactive"},
      {"smiles": "CC(C)(C)OOC(C)(C)CCC(C)(C)OOC(C)(C)C", "outcome": "inactive"},
      {"smiles": "ClC1=C(Cl)C2(Cl)C3C(Cl)C=CC3C1(Cl)C2(Cl)Cl", "note": "(stereo not given)", "outcome": "inactive"},
      {"smiles": "CC(C)(C)C(O)(CCc1ccc(Cl)cc1)Cn1cncn1", "note": "(stereo not given)", "outcome": "inactive"}
    ]}
  ]
}
